We go through twelve molecules from PubChem BioAssay (Tox21).

“And” between values parts separate entries of the source, which are not always exact repeats. Identical values can stand only once. Results filed as inconclusive are left out. A structure can be active in one record and inactive in another. The source made the active and inactive calls. Unless noted, the call rests on the fitted dose curve; in most records, active means well fitted curve in the direction sought with a large enough effect in the repeat runs; inconclusive means weak or mixed curves; inactive means no such curve, though single readings can be large; an effect the other way counts as inactive or inconclusive.

The nature of assay [1]: A CellTox Green Cytotoxicity Assay to monitor cytotoxicity in HepG2 cells - 0 hour (AID 1224882). Further: on the % scale 0 is the no-effect control and ±100 the full control effect; nearly all actives have a fitted effect of over 35% in size. The method, boiled down:
(§1)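 Fluorescent DNA-binding dye, 600 HepG2 cells/well, 5 h preincubation then compound in DMSO; same plates read at 0–40 h, 37 C.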

Assay [2] is described as follows: A CellTox Green Cytotoxicity Assay to monitor cytotoxicity in HepG2 cells - 32 hour (AID 1224883). Further: nearly all actives have a fitted effect of over 50% in size. Further: potency means the concentration at half of the fitted maximal effect. On cytotoxicity increase: on the % scale 0 is the no-effect control and ±100 the full control effect. Put shortly: as §1
Assay [3] can be described thus: A CellTox Green Cytotoxicity Assay to monitor cytotoxicity in HEK293 cells - 8 hour (AID 1224884). Further: nearly all actives have a fitted effect of over 35% in size. Further: potency means the concentration at half of the fitted maximal effect. On cytotoxicity increase: on the % scale 0 is the no-effect control and ±100 the full control effect. The method, boiled down: (§2)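 Homogeneous no-lysis format: HEK293 cell suspension mixed with CellTox Green reagent, seeded, incubated 5 h at 37 C/5% CO2, then dosed by pintool with compound in DMSO.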
The nature of assay [4]: qHTS RealTime-Glo MT Cell Viability Assay in HepG2 cells - 16 hour (AID 1224885). Further: nearly all actives have a fitted effect of over 50% in size. Further: potency means the concentration at half of the fitted maximal effect. On activity change, negative = cytotoxic: on the % scale 0 is the no-effect control and ±100 the full control effect. The method, boiled down:
(§3)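 Luminescence read-out: viable HepG2 cells reduce a prosubstrate to a NanoLuc substrate, giving a signal proportional to live cell number. Reads taken at 0, 8, 16, 24, 32 and 40 h of compound exposure at 37 C.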
A general note: Quantitative high-throughput screening tests each substance at several concentrations.

Assay [5] is described as follows: qHTS RealTime-Glo MT Cell Viability Assay in HEK293 cells - 24 hour (AID 1224886). Further: nearly all actives have a fitted effect of over 50% in size. Further: potency means the concentration at half of the fitted maximal effect. The method, boiled down: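 Nonlytic real-time viability readout: viable cells convert prosubstrate to NanoLuc substrate, giving luminescence proportional to live cell number. HEK293, 600 cells/well, compound added after 5 h, continuous culture at 37 C.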
Assay [6] in a line: qHTS RealTime-Glo MT Cell Viability Assay in HEK293 cells - 8 hour (AID 1224887). Further: nearly all actives have a fitted effect of over 50% in size. Further: potency means the concentration at half of the fitted maximal effect. The method, boiled down: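 Measured as luminescence from the same continuously cultured HEK293 wells at successive time points (0, 8, 16, 24, 32, 40 h) after compound addition. Reagent present from seeding; dosing at 5 h; incubation 37 C.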
A short description of assay [7]: A CellTox Green Cytotoxicity Assay to monitor cytotoxicity in HEK293 cells - 16 hour (AID 1224888). Further: nearly all actives have a fitted effect of over 35% in size. Further: potency means the concentration at half of the fitted maximal effect. Put shortly:
as §2

Assay [8] in a line: qHTS RealTime-Glo MT Cell Viability Assay in HepG2 cells - 0 hour (AID 1224889). Further: nearly all actives have a fitted effect of over 50% in size. Further: potency means the concentration at half of the fitted maximal effect. Put shortly:
as §3

Assay [9] can be described thus: A CellTox Green Cytotoxicity Assay to monitor cytotoxicity in HepG2 cells - 8 hour (AID 1224890). Further: nearly all actives have a fitted effect of over 45% in size. Further: potency means the concentration at half of the fitted maximal effect. Put shortly:
as §1

Assay [10] can be described thus: qHTS assay to identify small molecule antagonists of the estrogen receptor alpha (ER-alpha) signaling pathway using the BG1 cell line in the presence of 0.1 nM 17-beta-estradiol - cell viability counter screen (AID 1259241). Further: on the % scale 0 is the no-effect control and ±100 the full control effect; nearly all actives have a fitted effect of over 40% in size. Put shortly: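 Live-cell protease activity (CellTiter-Fluor fluorescence, 30 min) was read in the same wells after VM7Luc4E2 cells had been exposed to compounds with 0.1 nM 17beta-estradiol for 22 hr at 37C.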

Assay [11] can be described thus: qHTS assay to identify small molecule antagonists of the androgen receptor (AR) signaling pathway using the MDA cell line in the presence of 0.5 nM R1881 - cell viability counter screen (AID 1259242). Further: nearly all actives have a fitted effect of over 45% in size. Further: potency means the concentration at half of the fitted maximal effect. Put shortly:
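Human breast carcinoma MDA-kb2 cells, cultured without CO2, receive compounds alongside 0.5 nM (final) R1881 agonist. After 16 hr at 37C, viability is taken as live-cell protease signal.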

In assay [12] the target is Estrogen receptor (Homo sapiens) (UniProt P03372). Description: qHTS assay to identify small molecule antagonists of the estrogen receptor alpha (ER-alpha) signaling pathway using the BG1 cell line in the presence of 0.1 nM 17-beta-estradiol (AID 1259244). Put shortly: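 Seeding of stripped-serum-adapted VM7Luc4E2 cells, 24 h attachment, compound transfer, then 0.1 nM final 17beta-estradiol; after 22 h incubation, ONE-Glo reagent and luminescence reading.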

Assay [13] is described as follows: qHTS assay to identify small molecule HDAC inhibitors - cell viability counter screen (AID 1259365). The method, boiled down:
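HCT-116 (wild type), 1,500 cells/well, overnight 37C/5% CO2; compound in DMSO 2hr; CellTiter-Glo 30min RT; luminescence read.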

Assay [14] in a line: qHTS assay to identify small molecule agonists of the sonic hedgehog signaling (Shh) pathway - cell viability counter screen (AID 1259366). The method, boiled down: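 CellTiter-Fluor fluorescence read-out, 1 hr at 37C, added after 23hr compound exposure. Cells: 3T3 Gli1-Luc, an NIH/3T3 clone with stably integrated Gli1-Luc reporter, plated 4hr before compound.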
The nature of assay [15]: qHTS assay to identify small molecule antagonists of the sonic hedgehog signaling (Shh) pathway - cell viability counter screen (AID 1259367). Further: on the % scale 0 is the no-effect control and ±100 the full control effect; nearly all actives have a fitted effect of over 55% in size. The method, boiled down: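 Cytotoxicity was assessed in parallel with Shh reporter activity by measuring live-cell protease fluorescence (CellTiter-Fluor) in NIH/3T3 cells stably carrying Gli1-Luc, treated with compound under conditioned medium stimulation for 23 hr plus 1 hr reagent incubation.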

The nature of assay [16]: qHTS assay to identify small molecule agonists of the sonic hedgehog signaling (Shh) pathway (AID 1259368; calls by dose curve; further: nearly all actives have a fitted effect of over 15% in size; further: potency means the concentration at half of the fitted maximal effect). The method, boiled down:
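Stable NIH/3T3 Gli1-Luc reporter clone; 24 hr cpd exposure after a 4 hr settling period; luminescence endpoint.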

Assay [17] in a line: qHTS assay to identify small molecule antagonists of the sonic hedgehog signaling (Shh) pathway (AID 1259369; calls by dose curve; further: on the % scale 0 is the no-effect control and ±100 the full control effect; nearly all actives have a fitted effect of over 45% in size). The method, boiled down: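 Gli1 transcriptional reporter (firefly Luc) in NIH/3T3 background, conditioned-medium activated. 24hr exposure, luminescence endpoint.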
Assay [18] has as its target Androgen receptor (Homo sapiens) (UniProt P10275). Description: qHTS assay to identify small molecule antagonists of the androgen receptor (AR) signaling pathway using the MDA cell line in the presence of 0.5 nM R1881 (AID 1259243). Put shortly:
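Cells: MDA-kb2 (MMTV-luc). Stimulus: 0.5 nM R1881. Time: 16 hr, 37C, no CO2. Detection: ONE-Glo luminescence after 30 min at RT.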

A short description of assay [19]: qHTS assay to identify small molecule phospholipidosis (PLD) inducers (AID 1259344; active means well fitted curve in the direction sought with a large enough effect; an effect the other way counts as inactive or inconclusive; further: on the % scale 0 is the no-effect control and ±100 the full control effect). The method, boiled down:
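Cells (HepG2, 900 per well) attach for 4 h, receive LipidTOX Red and compound together, incubate 24 h at 37 C, are fixed 30 min with paraformaldehyde/Hoechst, then imaged at one site per well.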

A short description of assay [20]: qHTS assay to identify small molecule HDAC inhibitors (AID 1259364).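 Further: wild-type HCT-116 cells with endogenous class I/II HDAC activity; top concentration of the series differs between compounds; on the % scale 0 is the no-effect control and ±100 the full control effect; nearly all actives have a fitted effect of over 45% in size.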 Put shortly: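 After a 2 hr compound incubation (37C, 5% CO2), HCT-116 cells seeded at 1,500/well the day before received HDAC-Glo reagent; signal read as luminescence after 30 min at room temperature.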

Sequence of Estrogen receptor (Homo sapiens) (P03372 whole entry, looked up): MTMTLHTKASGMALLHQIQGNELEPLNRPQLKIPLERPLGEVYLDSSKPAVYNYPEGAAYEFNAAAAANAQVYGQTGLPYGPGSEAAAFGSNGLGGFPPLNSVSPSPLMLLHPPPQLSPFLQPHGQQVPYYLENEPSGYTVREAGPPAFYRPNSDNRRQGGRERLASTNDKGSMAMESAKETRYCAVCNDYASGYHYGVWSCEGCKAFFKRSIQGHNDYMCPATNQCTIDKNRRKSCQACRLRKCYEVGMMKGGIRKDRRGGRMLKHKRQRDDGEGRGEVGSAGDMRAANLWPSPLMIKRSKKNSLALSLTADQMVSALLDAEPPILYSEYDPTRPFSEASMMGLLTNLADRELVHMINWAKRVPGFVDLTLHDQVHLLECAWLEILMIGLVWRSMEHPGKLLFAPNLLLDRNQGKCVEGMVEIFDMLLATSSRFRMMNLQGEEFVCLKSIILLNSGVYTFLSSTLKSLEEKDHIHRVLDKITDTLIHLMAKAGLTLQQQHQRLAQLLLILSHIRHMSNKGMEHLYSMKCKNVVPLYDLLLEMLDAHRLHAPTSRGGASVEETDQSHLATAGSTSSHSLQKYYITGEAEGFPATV
Sequence of Androgen receptor (Homo sapiens) (P10275 whole entry, looked up): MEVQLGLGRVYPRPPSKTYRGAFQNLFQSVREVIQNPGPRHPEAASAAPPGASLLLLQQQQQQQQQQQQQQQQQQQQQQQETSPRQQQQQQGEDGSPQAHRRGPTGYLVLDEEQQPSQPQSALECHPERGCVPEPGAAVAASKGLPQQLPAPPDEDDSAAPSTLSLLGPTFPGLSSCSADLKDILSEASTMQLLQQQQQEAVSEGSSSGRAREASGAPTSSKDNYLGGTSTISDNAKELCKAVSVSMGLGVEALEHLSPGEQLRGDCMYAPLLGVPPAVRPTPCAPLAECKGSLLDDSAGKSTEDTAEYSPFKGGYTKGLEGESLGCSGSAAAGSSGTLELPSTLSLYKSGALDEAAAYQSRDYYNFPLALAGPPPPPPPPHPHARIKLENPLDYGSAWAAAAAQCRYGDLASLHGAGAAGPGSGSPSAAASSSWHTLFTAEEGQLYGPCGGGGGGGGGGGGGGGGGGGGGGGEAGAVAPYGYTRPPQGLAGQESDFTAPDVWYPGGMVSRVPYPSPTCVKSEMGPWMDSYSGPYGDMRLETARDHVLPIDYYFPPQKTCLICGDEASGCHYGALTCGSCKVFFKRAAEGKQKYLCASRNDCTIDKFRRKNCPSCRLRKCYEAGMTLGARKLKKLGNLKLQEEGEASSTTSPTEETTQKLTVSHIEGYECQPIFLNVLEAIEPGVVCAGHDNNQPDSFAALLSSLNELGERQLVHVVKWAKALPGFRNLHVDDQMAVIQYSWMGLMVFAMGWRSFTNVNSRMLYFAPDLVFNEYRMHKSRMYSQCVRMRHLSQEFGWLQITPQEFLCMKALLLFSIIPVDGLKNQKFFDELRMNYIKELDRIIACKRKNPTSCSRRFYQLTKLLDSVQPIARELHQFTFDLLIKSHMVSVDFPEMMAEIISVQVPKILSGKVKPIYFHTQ

Turning to `CCCCOC(=O)CO`, the Potency entry in [1], in [2], in [3], in assay [4], in [5] and in [6] was “inactive” each time. Moreover, the Potency result in [7], in assay [8], in assay [9], in [10], in [11] and in assay [12] was “inactive” in each case. Besides, the Potency result in assay [13], in assay [14], in assay [15], in assay [16] and in [17] was “inactive” in each case.
As for `Oc1c(I)cc(Cl)c2cccnc12`, the Potency result in assay [1], in assay [2], in [3], in [4], in [6] and in [7] was “inactive” in each case. The Potency result in assay [8], in assay [9], in [10], in assay [19], in [20] and in assay [13] was “inactive” throughout. In addition, the Potency result in assay [14] and in [15] was “inactive” in each case. The Potency in assay [5] was 34.6 µM (active) and inactive; in assay [18] it was 27.3 µM (active) and 26.6 µM (active); in [16], 38.5 µM (active).
Consider `C1CCC(SSC2CCCCC2)CC1`, for which the Potency result in assay [1], in [2], in [3], in [4], in [5] and in assay [6] was “inactive” in each case. The Potency entry in [7], in assay [9], in assay [10], in assay [11], in [12] and in [20] was “inactive” throughout. Moreover, the Potency result in [13], in [14], in assay [15], in assay [16] and in [17] was “inactive” in each case.
As to `CN(C)C(=O)COC(=O)Cc1ccc(OC(=O)c2ccc(N=C(N)N)cc2)cc1`, the Potency entry in assay [1], in assay [2], in assay [3], in assay [4], in assay [5] and in assay [6] was “inactive” each time. The Potency result in [7], in assay [9], in [10], in assay [11], in assay [19] and in [13] was “inactive” throughout. In addition, the Potency result in [14], in [15], in [16] and in [17] was “inactive” throughout.
Regarding `CN(C)Cc1cc(C(C)(C)C)c(O)c(C(C)(C)C)c1`, the Potency result in [1], in assay [2], in assay [3], in assay [4], in assay [5] and in assay [6] was “inactive” each time. In addition, the Potency entry in [7], in [8], in [9], in [10], in assay [11] and in assay [13] was “inactive” each time. Besides, the Potency result in assay [15] and in assay [16] was “inactive” in each case.
Regarding `OCC(F)(F)F`, the Potency result in assay [1], in assay [2], in [3], in assay [4], in assay [5] and in assay [6] was “inactive” in each case. The Potency entry in [7], in assay [8], in assay [9], in assay [10], in assay [11] and in [20] was “inactive” throughout. Also, the Potency result in [13], in assay [14], in [15] and in assay [16] was “inactive” each time.
For `C=CCn1c(=O)n(CC=C)c(=O)n(CC=C)c1=O`, the Potency entry in assay [1], in [2], in [3], in [4], in [5] and in assay [6] was “inactive” each time. Also, the Potency result in assay [7], in assay [8], in [9], in assay [10], in [11] and in [13] was “inactive” throughout. Also, the Potency entry in [16] is “inactive”.
Take `CC(N=C(NC#N)Nc1ccncc1)C(C)(C)C` (stereo unspecified): the Potency entry in assay [1], in assay [2], in assay [3], in [4], in assay [5] and in [6] was “inactive” throughout. Moreover, the Potency entry in assay [7], in assay [8], in assay [9], in assay [10], in [11] and in assay [19] was “inactive” throughout. Also, the Potency entry in assay [20], in assay [13], in assay [14], in [15], in assay [16] and in assay [17] was “inactive” throughout.
For the molecule `C[C@@H](O)[C@H](N)C(=O)O`, the cytotoxicity in assay [1] was 7.45% [at 15.8 µM] (inactive). The cytotoxicity increase is 4.24% [at 15.8 µM] (inactive) in assay [2], -5.26% [at 15.8 µM] (inactive) in assay [3] and 6.73% [at 15.8 µM] (inactive) in [9]. For the same molecule, the activity change, negative = cytotoxic in [4] was -0.0796% [at 15.8 µM] (inactive). Further, the activity change, negative = cytotoxicity is 0.683% [at 15.8 µM] (inactive) in assay [5]; -0.878% [at 15.8 µM] (inactive) in assay [6]; 0.322% [at 15.8 µM] (inactive) in assay [8]; -3.81% [at 19 µM] (inactive) in [10]; -2.68% [at 19 µM] (inactive) in assay [13]. Further, the activity change in assay [7] was -2.81% [at 15.8 µM, stronger effect = higher value] (inactive); in [16], 0.344% [at 18.9 µM, stronger effect = higher value] (inactive). Also, the viability change, negative = cytotoxic in [11] was 0.742% [at 19 µM] (inactive); in assay [14] it was 6.05% [at 19 µM] (inactive); in assay [15] it was 3.97% [at 19 µM] (inactive). In [19], the Potency result is “inactive”. The activity change, negative = inhibition in [20] was -3.34% [at 19 µM] (inactive); in [17], 10.6% [at 19 µM] (inactive).
With `CCC(C)[O-].CCC(C)[O-].CCOC(=O)/C=C(/C)[O-].[Al+3]`, the Potency entry in [1], in assay [2], in assay [3], in assay [4], in assay [5] and in [6] was “inactive” in each case. The Potency result in assay [7], in assay [8], in assay [9], in [10], in assay [11] and in assay [13] was “inactive” each time. Also, the Potency entry in assay [15], in [16] and in assay [17] was “inactive” throughout.
Take `CCCCC(CC)CN1CN(CC(CC)CCCC)CC(C)(N)C1` (stereo unspecified): the Potency result in assay [1], in [10], in assay [12], in [19], in [20] and in assay [13] was “inactive” throughout. Besides, the Potency entry in assay [15], in [16] and in assay [17] was “inactive” each time. Also, the Potency in assay [2] is 19 µM (active); in [3] it was 15.1 µM (active); in assay [4], 19 µM (active); in assay [5] it was 8.49 µM (active); in assay [6], 10.7 µM (active); in assay [7], 13.4 µM (active). Further, the Potency was 21.3 µM (active) in assay [9], 26.6 µM (active) in assay [11] and 26.6 µM (active) in assay [18].
On to `CCCC(=O)OCOC(=O)C1=C(C)NC(C)=C(C(=O)OC)C1c1cccc(Cl)c1Cl` (stereo unspecified), for which the Potency entry in [1], in [2], in assay [3], in assay [4], in [5] and in assay [6] was “inactive” each time. Moreover, the Potency entry in assay [7], in assay [9], in [10], in assay [11], in assay [12] and in [13] was “inactive” throughout. Also, the Potency result in assay [14], in assay [15], in [16] and in [17] was “inactive” in each case. Moreover, the Potency in assay [8] was 10.7 µM (active).
